Data from PubChem BioAssay (NCATS).
Inconclusive results are not listed. Calls of active or inactive are those of the source. The call rests on the fitted dose curve; in most records, active means well fitted curve in the direction sought with a large enough effect; inconclusive means small, poorly fitted or top-dose-only effect, or another doubt; inactive means no such curve, though single readings can be large; an effect the other way counts as inactive or inconclusive.

Columns and labels:
[1] = biological target: Glutathione peroxidase 1 (Homo sapiens) (UniProt P07203); assay: Primary qHTS Assay for Inhibitors of Recombinant Selenoprotein Glutathione Peroxidase 1 (GPX1) (AID 1845191); further: nearly all actives have a fitted effect of over 65% in size
Summary of the method: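 GR-coupled assay: compounds preincubated 30 min at room temperature with GPX1, then reaction started with CHP; final 10 nM GPX1, 1 mM GSH, 0.5 mM CHP, 0.5 mM NADPH, 100 nM GR, 0.01% BSA, pH 7.5 Tris buffer. NADPH fluorescence (340/450 nm) read at 0 and 15 min.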

[2] = biological target: Phospholipid hydroperoxide glutathione peroxidase GPX4 (Homo sapiens) (UniProt P36969); assay: Primary qHTS Assay for Inhibitors of Recombinant Selenoprotein Glutathione Peroxidase 4 (GPX4) (AID 1845192); further: nearly all actives have a fitted effect of over 65% in size
Summary of the method: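 GR-coupled assay: recombinant GPX4 preincubated 30 min with compound at room temperature; final 200 nM GPX4, 1 mM GSH, 0.5 mM cumene hydroperoxide, 0.5 mM NADPH, 100 nM GR, 0.01% BSA, pH 7.5 Tris. NADPH fluorescence (340/450 nm) read at 0 and 15 min.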

[3] = Quantitative High-Throughput drug screen in 47 multiple myeloma cell lines against the NCATS MIPE library collection: FR4_PLB cell viability assay (AID 1918924; further: nearly all actives have a fitted effect of over 35% in size; further: potency means the concentration at half of the fitted maximal effect)
Summary of the method: (§1)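 Inhibition of cell viability is measured here. Each line was plated at 500 cells per well, treated with MIPE 4.0 drugs, kept 48 hours at 37C, then assayed for ATP content by CellTiter-Glo luminescence.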

[4] = Quantitative High-Throughput drug screen in 47 multiple myeloma cell lines against the NCATS MIPE library collection: Delta47_JCRB cell viability assay (AID 1918925; further: nearly all actives have a fitted effect of over 45% in size; further: potency means the concentration at half of the fitted maximal effect)
Summary of the method: (§2)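 Myeloma cells (500 per well) were exposed to MIPE 4.0 compounds by pin transfer and incubated 48 hours at 37C, 5% CO2. Viability was read as ATP by CellTiter-Glo luminescence, normalised to DMSO (100%) and media-only (0%) wells.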

[5] = Quantitative High-Throughput drug screen in 47 multiple myeloma cell lines against the NCATS MIPE library collection: EJM_DSMZ cell viability assay (AID 1918926; further: nearly all actives have a fitted effect of over 30% in size; further: potency means the concentration at half of the fitted maximal effect)
Summary of the method: as §2

[6] = Quantitative High-Throughput drug screen in 47 multiple myeloma cell lines against the NCATS MIPE library collection: ARP1_JJKsccF8 cell viability assay (AID 1918928; further: nearly all actives have a fitted effect of over 40% in size; further: potency means the concentration at half of the fitted maximal effect)
Summary of the method: (§3)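 Myeloma cells, 500 per well, were exposed to MIPE 4.0 drugs by pin transfer for 48 h at 37 °C, 5% CO2. Viability was read as ATP luminescence with CellTiter-Glo, normalised to DMSO-only (100%) and medium-only (0%) wells.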

[7] = Quantitative High-Throughput drug screen in 47 multiple myeloma cell lines against the NCATS MIPE library collection: Karpas620_DSMZ cell viability assay (AID 1918959); further: nearly all actives have a fitted effect of over 30% in size; further: potency means the concentration at half of the fitted maximal effect
Summary of the method: as §1

[8] = biological target: Luciferin 4-monooxygenase (Photinus pyralis) (UniProt P08659); assay: Primary firefly luciferase (FLuc) qHTS assay for identification of artifact compounds. (AID 1845220); further: nearly all actives have a fitted effect of over 60% in size
Summary of the method: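 Enzymatic FLuc inhibition assay: compounds pre-exposed to luciferin/ATP (10 uM each) for 15 min, then purified P. pyralis enzyme at 10 nM added. Read-out: luminescence at 5 min.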

[9] = Quantitative High-Throughput drug screen in 47 multiple myeloma cell lines against the NCATS MIPE library collection: AMO1_DSMZ cell viability assay (AID 1918927; further: nearly all actives have a fitted effect of over 30% in size; further: potency means the concentration at half of the fitted maximal effect)
Summary of the method: as §2

[10] = Quantitative High-Throughput drug screen in 47 multiple myeloma cell lines against the NCATS MIPE library collection: ARD_JJKsccE7 cell viability assay (AID 1918929; further: potency means the concentration at half of the fitted maximal effect)
Summary of the method: as §2

[11] = Quantitative High-Throughput drug screen in 47 multiple myeloma cell lines against the NCATS MIPE library collection: KMM1_JCRB cell viability assay (AID 1918960); further: nearly all actives have a fitted effect of over 30% in size; further: potency means the concentration at half of the fitted maximal effect
Summary of the method: as §3

[12] = Primary redox qHTS assay for identification of artifact compounds. (AID 1845223)
Summary of the method: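 Amplex Red (25 uM) and HRP (250 mU/mL) in HBSS, with compounds for 15 min, then 250 uM DTT for 30 min, room temperature, dark. Fluorescence 525/598 nm read; normalized to DMSO and 10 uM DA3003; Hill fit.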

[13] = Primary fluorescence-based thiol-reactive (MSTI) qHTS assay for identification of artifact compounds. (AID 1845221);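 further: series mostly up to about 54 µM; thiol-reactive compounds lower the probe fluorescence signal; nearly all actives have a fitted effect of over 65% in size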
Summary of the method: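 A multi-concentration qHTS design tested compounds against 4 uM MSTI, pH 7.4 phosphate-buffered saline. Plates were protected from light for 1 h at room temperature before imaging fluorescence.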

[14] = tested on: Nanoluciferase (engineered Oplophorus gracilirostris luciferase); assay: Primary Nanoluciferase (NLuc) qHTS assay for identification of artifact compounds. (AID 1845222);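 further: NLuc secreted into diluted conditioned medium of S16 cells; series mostly up to about 54 µM; 0% = DMSO and -100% = no enzyme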
Summary of the method: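 S16 cell supernatant NLuc, 1:55; cpds qHTS; 15 min RT dark; Nano-Glo substrate 1:100, 5 min; luminescence; Hill fit of % inhibition.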

Chain of Glutathione peroxidase 1 (Homo sapiens) (P07203 whole entry, looked up): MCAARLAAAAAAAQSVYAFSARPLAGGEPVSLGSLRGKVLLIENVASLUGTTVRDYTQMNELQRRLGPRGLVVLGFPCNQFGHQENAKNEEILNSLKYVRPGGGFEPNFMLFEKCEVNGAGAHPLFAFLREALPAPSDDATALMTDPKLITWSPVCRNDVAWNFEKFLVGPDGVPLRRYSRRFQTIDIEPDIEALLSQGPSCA
Chain of Phospholipid hydroperoxide glutathione peroxidase GPX4 (Homo sapiens) (P36969 whole entry, looked up): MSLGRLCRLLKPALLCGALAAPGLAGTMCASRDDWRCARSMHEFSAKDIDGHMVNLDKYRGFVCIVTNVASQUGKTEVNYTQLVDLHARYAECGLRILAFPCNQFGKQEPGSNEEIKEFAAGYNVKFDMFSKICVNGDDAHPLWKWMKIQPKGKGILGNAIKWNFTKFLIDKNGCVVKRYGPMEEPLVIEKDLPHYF

CC(=O)OCC(=O)[C@@]1(O)[C@H](C)C[C@H]2[C@@H]3C=C(C)C4=Cc5c(cnn5-c5ccccc5)C[C@]4(C)[C@@H]3[C@@H](O)C[C@@]21C
active: Potency [3] 14800 nM | Potency [4] 5900 nM | Potency [5] 20900 nM | Potency [6] 4690 nM | Potency [7] 8330 nM
inactive: Potency [1] | Potency [2]

CNC(=O)c1nn(C)c2c1C(C)(C)Cc1cnc(Nc3ccc(N4CCN(C)CC4)cc3)nc1-2
inactive: Potency [1] | Potency [2] | Potency [8]
active: Potency [3] 1660 nM | Potency [4] 1050 nM | Potency [5] 2640 nM | Potency [9] 1180 nM | Potency [6] 4690 nM | Potency [10] 3320 nM | Potency [7] 4690 nM | Potency [11] 935 nM

CCOC(=O)C1=C(C)NC2=C(C(=O)CC(C)(C)C2)C1c1ccc(-c2ccccc2)cc1 (stereo not drawn)
inactive: Potency [1] | Potency [2] | Potency [8] | Potency [12]
active: Potency [3] 20900 nM | Potency [4] 14800 nM | Potency [6] 23500 nM

CN(C)c1nc(Cc2ccc(NC(=O)c3ccc4ccccc4c3)cc2)nc(Cl)c1CC(=O)O
inactive: Potency [1] | Potency [2] | Potency [13] | Potency [14] | Potency [12] | Potency [3] | Potency [4] | Potency [6] | Potency [10] | Potency [7]

COC(=O)C1=C(C)NC(C)=C(C(=O)OCCN2CCN(C(c3ccccc3)c3ccccc3)CC2)C1c1cccc([N+](=O)[O-])c1 (stereo not drawn)
inactive: Potency [1] | Potency [2] | Potency [3] | Potency [4] | Potency [5] | Potency [9] | Potency [7] | Potency [11]

C=CC(=O)Nc1cc2c(Nc3ccc(F)c(Cl)c3)ncnc2cc1C#CC(C)(C)N1CCN(C)CC1
inactive: Potency [1] | Potency [2]
active: Potency [3] 3720 nM | Potency [4] 469 nM | Potency [5] 2090 nM | Potency [9] 662 nM | Potency [6] 5900 nM | Potency [10] 1050 nM | Potency [7] 590 nM | Potency [11] 1480 nM

CC(=O)OCCN1C(=O)c2c(C)nc3ccc(S(=O)(=O)N4CCOCC4)cc3c2C1=O
inactive: Potency [1] | Potency [2] | Potency [3] | Potency [4] | Potency [5] | Potency [9] | Potency [6] | Potency [10] | Potency [7] | Potency [11]

O=C(NC1CCNCC1)c1[nH]ncc1NC(=O)c1c(Cl)cccc1Cl
active: Potency [3] 83.3 nM | Potency [4] 372 nM | Potency [5] 105 nM | Potency [6] 372 nM | Potency [7] 935 nM | Potency [11] 590 nM
inactive: Potency [1] | Potency [2]

CN1CCN(c2cc(C(=O)Nc3ccc4c(c3)-c3c(c(C(N)=O)nn3-c3ccc(F)cc3)CC4)c(Cl)cn2)CC1
inactive: Potency [1] | Potency [2]
active: Potency [3] 16600 nM | Potency [4] 935 nM | Potency [5] 833 nM | Potency [9] 7430 nM | Potency [11] 20900 nM

CCCCCN(CCC12CC3CC(CC(C3)C1)C2)C(=O)NCCCc1ccncc1
active: Potency [3] 18700 nM | Potency [9] 14800 nM | Potency [10] 11800 nM | Potency [7] 2960 nM
inactive: Potency [1] | Potency [2] | Potency [8] | Potency [12] | Potency [11]

COc1ccc(CC2c3cc(OC)c(OC)cc3CC[N+]2(C)CCC(=O)OCCCCCOC(=O)CC[N+]2(C)CCc3cc(OC)c(OC)cc3C2Cc2ccc(OC)c(OC)c2)cc1OC (stereo not drawn)
active: Potency [4] 3280 nM
inactive: Potency [1] | Potency [2] | viability (% of DMSO control) [3] 122% [at 5.15 µM] | viability, % of control [5] 94.3% [at 5.15 µM] | viability, % of DMSO [9] 97.7% [at 5.15 µM] | viability [10] 97.8% [at 5.15 µM] | viability (% of DMSO) [11] 84% [at 5.15 µM]

C=C1C(=CC=C2CCC[C@]3(C)[C@@H]([C@H](C)C=C[C@H](C)C(C)C)CC[C@@H]23)C[C@@H](O)C[C@@H]1O
inactive: Potency [1] | Potency [2]
active: Potency [3] 5900 nM | Potency [4] 8330 nM | Potency [5] 590 nM | Potency [6] 1660 nM | Potency [7] 1480 nM | Potency [11] 469 nM

CN[C@H]1CCc2cc(OC)c(OC)c(OC)c2-c2ccc(OC)c(=O)cc21
inactive: Potency [1] | Potency [2] | Potency [3] | Potency [7]
active: Potency [4] 1 nM | Potency [6] 1.5 nM

CC(=O)SC[C@@H](C)C(=O)N1CCC[C@H]1C(=O)N[C@@H](Cc1ccccc1)C(=O)O
inactive: Potency [1] | Potency [2] | Potency [3] | Potency [4] | Potency [9] | Potency [6] | Potency [10] | Potency [7] | Potency [11]

COc1cc2ncn(-c3cc(OCc4ccccc4C(F)(F)F)c(C(N)=O)s3)c2cc1OC
active: Potency [3] 5260 nM | Potency [4] 7430 nM | Potency [5] 2640 nM | Potency [9] 743 nM | Potency [10] 935 nM | Potency [7] 235 nM | Potency [11] 469 nM
inactive: Potency [1] | Potency [2]

Cc1ccc(C(=O)Nc2ccc(CN3CCN(C)CC3)c(C(F)(F)F)c2)cc1C#Cc1cnc2cccnn12
inactive: Potency [1] | Potency [2] | Potency [13] | Potency [14] | Potency [12]
active: Potency [3] 1480 nM | Potency [4] 662 nM | Potency [5] 2640 nM | Potency [6] 1660 nM | Potency [10] 14800 nM | Potency [7] 5260 nM | Potency [11] 2090 nM

c1cc(-c2cnn3cc(-c4ccc(OCCN5CCCCC5)cc4)cnc23)ccn1
active: Potency [3] 11800 nM | Potency [4] 2090 nM | Potency [5] 16600 nM | Potency [6] 16600 nM
inactive: Potency [1] | Potency [2] | Potency [10] | Potency [7] | Potency [11]
